Experimental data reported in ChEMBL document CHEMBL1961873, “Compounds: GSK PKIS; Assays: Nanosyn kinase panel” (2012).

Experiments:
[1] = target: T1, 3-phosphoinositide-dependent protein kinase 1 (Homo sapiens) (UniProt O15530); settings: at 0.1 µM;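 further: values are mean inhibition of PDK1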
T1 sequence (whole entry): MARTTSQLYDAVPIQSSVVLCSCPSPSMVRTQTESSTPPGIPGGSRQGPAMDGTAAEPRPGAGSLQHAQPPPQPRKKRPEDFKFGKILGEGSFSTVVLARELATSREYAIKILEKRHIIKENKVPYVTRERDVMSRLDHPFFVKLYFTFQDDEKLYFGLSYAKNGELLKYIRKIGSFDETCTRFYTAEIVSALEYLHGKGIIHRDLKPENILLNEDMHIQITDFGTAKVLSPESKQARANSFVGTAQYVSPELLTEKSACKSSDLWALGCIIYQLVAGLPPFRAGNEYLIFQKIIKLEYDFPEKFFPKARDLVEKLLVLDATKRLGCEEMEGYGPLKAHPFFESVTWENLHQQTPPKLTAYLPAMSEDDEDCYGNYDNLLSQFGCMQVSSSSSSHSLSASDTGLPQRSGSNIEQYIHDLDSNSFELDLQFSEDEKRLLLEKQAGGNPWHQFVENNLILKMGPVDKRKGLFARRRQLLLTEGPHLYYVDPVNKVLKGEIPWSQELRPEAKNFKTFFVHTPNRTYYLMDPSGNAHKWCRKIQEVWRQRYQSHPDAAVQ

[2] = target: cAMP-dependent protein kinase catalytic subunit alpha (Homo sapiens) (UniProt P17612); settings: at 0.1 µM
[3] = target: cAMP-dependent protein kinase catalytic subunit alpha (Homo sapiens) (UniProt P17612); settings: at 1 µM
[4] = target: Protein kinase C alpha type (Homo sapiens) (UniProt P17252); settings: at 0.1 µM
[5] = target: Protein kinase C alpha type (Homo sapiens) (UniProt P17252); settings: at 1 µM
[6] = target: Protein kinase C beta type (Homo sapiens) (UniProt P05771); settings: at 0.1 µM
Sequence of Protein kinase C beta type (Homo sapiens) (P05771 2-671 limits assumed): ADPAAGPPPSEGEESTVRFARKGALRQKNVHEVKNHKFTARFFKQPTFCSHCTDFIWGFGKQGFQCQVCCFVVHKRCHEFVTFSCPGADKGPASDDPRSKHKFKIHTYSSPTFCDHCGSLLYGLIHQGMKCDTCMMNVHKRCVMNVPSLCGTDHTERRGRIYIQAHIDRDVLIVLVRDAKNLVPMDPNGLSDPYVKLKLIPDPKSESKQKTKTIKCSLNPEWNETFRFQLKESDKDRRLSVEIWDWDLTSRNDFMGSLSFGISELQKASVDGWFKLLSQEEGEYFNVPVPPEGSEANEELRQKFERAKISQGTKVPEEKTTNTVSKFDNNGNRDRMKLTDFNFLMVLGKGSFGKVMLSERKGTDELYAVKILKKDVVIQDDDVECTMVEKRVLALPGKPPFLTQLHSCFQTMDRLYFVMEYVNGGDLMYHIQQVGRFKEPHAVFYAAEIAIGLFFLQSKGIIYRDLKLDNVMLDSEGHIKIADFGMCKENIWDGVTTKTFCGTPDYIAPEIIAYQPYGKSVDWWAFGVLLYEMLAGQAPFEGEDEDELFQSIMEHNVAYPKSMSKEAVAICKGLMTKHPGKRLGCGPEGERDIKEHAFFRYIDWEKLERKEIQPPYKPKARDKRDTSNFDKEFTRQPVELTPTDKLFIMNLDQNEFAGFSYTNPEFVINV

[7] = target: Protein kinase C beta type (Homo sapiens) (UniProt P05771); settings: at 1 µM
[8] = target: Protein kinase C eta type (Homo sapiens) (UniProt P24723); settings: at 0.1 µM
Sequence of Protein kinase C eta type (Homo sapiens) (P24723 whole entry): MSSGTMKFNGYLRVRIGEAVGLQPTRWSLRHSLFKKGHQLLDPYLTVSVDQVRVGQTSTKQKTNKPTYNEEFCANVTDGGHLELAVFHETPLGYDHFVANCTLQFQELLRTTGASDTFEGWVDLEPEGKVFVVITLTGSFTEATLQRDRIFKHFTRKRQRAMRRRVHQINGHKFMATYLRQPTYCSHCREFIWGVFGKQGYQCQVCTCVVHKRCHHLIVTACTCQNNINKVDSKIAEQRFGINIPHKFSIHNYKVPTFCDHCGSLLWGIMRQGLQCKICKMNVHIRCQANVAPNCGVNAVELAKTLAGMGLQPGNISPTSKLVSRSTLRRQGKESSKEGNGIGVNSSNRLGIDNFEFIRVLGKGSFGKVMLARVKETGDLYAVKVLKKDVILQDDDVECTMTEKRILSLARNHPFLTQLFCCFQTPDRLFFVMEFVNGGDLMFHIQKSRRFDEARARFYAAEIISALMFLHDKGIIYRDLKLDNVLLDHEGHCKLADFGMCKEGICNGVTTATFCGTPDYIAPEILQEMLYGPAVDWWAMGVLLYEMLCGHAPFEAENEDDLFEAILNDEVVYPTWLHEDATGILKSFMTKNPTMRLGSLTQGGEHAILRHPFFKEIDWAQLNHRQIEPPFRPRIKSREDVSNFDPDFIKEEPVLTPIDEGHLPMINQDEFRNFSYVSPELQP

[9] = target: Protein kinase C eta type (Homo sapiens) (UniProt P24723); settings: at 1 µM
[10] = target: Protein kinase C gamma type (Homo sapiens) (UniProt P05129); settings: at 0.1 µM
[11] = target: Protein kinase C gamma type (Homo sapiens) (UniProt P05129); settings: at 1 µM
[12] = target: T2, Protein kinase C iota type (Homo sapiens) (UniProt P41743); settings: at 0.1 µM
T2 sequence (whole entry): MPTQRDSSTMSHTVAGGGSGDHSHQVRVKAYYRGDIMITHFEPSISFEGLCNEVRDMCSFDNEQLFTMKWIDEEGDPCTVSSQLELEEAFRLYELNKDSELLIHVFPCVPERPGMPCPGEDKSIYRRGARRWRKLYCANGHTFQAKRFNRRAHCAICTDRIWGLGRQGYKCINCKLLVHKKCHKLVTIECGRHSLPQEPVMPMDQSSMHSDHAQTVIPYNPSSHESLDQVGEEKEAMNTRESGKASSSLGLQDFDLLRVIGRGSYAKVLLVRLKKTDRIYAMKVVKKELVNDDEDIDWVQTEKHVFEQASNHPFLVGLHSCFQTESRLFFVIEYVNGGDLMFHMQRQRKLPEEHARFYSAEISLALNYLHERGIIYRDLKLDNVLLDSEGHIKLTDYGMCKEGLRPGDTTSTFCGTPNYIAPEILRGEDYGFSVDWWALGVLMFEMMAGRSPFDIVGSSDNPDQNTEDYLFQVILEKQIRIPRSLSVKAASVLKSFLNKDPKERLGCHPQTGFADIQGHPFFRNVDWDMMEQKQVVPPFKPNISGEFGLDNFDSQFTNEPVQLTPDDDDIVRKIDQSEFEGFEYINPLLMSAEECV

[13] = target: T2, Protein kinase C iota type (Homo sapiens); settings: at 1 µM
[14] = target: Protein kinase C theta type (Homo sapiens) (UniProt Q04759); settings: at 0.1 µM
Sequence of Protein kinase C theta type (Homo sapiens) (Q04759 whole entry, looked up): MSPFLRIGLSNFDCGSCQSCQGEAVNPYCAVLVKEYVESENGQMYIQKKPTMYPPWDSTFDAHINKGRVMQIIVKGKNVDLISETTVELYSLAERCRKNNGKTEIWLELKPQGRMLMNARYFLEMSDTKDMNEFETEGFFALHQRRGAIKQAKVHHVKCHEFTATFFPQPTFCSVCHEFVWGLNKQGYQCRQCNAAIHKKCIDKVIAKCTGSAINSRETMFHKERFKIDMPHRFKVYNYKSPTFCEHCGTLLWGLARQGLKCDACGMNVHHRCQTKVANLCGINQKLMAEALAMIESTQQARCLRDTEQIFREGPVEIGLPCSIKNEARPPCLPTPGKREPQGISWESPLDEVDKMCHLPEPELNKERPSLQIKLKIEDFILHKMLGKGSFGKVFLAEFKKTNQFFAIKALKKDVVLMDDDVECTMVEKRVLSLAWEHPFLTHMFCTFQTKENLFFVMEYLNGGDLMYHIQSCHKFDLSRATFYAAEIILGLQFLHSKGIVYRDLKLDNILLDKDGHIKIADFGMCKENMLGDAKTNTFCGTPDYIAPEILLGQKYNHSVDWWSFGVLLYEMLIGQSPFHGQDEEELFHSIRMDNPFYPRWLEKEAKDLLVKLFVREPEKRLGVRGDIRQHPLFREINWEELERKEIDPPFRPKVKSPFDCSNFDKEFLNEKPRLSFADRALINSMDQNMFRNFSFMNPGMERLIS

[15] = target: Protein kinase C theta type (Homo sapiens) (UniProt Q04759); settings: at 1 µM
[16] = target: Protein kinase C beta type (Homo sapiens) (UniProt P05771); settings: at 0.1 µM; remark: listed apart in the source
[17] = target: Protein kinase C beta type (Homo sapiens) (UniProt P05771); settings: at 1 µM; remark: listed apart in the source
[18] = target: T3, Serine/threonine-protein kinase D1 (Homo sapiens) (UniProt Q15139); settings: at 0.1 µM
T3 sequence (whole entry): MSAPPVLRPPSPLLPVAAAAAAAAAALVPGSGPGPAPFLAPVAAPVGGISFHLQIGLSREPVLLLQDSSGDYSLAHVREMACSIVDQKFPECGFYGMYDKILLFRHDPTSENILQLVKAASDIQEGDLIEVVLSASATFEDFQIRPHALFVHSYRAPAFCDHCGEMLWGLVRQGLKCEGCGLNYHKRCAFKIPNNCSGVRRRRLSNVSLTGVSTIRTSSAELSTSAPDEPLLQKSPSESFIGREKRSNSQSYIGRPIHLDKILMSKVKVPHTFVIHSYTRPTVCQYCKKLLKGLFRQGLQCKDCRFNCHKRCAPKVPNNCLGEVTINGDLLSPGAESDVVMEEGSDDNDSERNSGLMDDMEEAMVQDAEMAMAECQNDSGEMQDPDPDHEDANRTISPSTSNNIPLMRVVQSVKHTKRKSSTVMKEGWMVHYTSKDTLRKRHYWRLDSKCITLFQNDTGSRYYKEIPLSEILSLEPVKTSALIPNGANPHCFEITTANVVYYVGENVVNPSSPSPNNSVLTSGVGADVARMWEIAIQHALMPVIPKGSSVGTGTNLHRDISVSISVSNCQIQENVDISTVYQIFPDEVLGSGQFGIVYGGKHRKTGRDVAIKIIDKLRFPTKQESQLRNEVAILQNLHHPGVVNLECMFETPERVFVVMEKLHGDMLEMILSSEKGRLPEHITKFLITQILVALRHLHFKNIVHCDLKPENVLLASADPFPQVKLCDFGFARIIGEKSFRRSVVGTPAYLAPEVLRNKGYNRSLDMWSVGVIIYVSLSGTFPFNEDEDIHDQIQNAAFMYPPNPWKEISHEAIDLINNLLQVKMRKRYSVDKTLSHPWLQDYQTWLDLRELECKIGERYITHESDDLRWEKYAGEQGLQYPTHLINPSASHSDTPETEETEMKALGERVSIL

[19] = target: T3, Serine/threonine-protein kinase D1 (Homo sapiens); settings: at 1 µM
[20] = target: T4, Serine/threonine-protein kinase D2 (Homo sapiens) (UniProt Q9BZL6); settings: at 0.1 µM;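 further: reported percent inhibition values are means, part of the GSK PKIS kinase panel screen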
T4 sequence (whole entry): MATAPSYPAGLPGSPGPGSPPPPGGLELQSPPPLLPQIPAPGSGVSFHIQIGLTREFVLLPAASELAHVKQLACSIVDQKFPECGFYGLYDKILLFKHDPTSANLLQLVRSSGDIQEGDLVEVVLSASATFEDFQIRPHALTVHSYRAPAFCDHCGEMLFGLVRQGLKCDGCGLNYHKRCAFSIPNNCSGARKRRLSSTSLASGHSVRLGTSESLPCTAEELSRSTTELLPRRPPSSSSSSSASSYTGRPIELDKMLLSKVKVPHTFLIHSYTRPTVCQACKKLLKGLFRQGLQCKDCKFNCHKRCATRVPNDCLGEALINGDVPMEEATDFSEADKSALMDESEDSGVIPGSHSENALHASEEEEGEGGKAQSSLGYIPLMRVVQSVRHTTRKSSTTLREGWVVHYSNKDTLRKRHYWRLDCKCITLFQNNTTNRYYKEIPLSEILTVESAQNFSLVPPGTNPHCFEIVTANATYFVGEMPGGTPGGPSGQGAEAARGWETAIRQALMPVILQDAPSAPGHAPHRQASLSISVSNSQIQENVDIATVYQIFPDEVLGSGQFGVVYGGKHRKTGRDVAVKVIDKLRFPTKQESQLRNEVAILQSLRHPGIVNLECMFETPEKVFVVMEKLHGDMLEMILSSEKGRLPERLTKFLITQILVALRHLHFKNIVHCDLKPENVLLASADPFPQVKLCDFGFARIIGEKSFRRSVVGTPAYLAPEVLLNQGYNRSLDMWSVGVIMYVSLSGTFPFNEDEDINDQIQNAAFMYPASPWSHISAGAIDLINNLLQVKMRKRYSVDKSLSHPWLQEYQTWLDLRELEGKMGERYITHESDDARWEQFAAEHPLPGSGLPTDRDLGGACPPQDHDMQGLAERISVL

| Compound | inhibition [1] [%] | inhibition [2] [%] | inhibition [3] [%] | inhibition [4] [%] | inhibition [5] [%] | inhibition [6] [%] | inhibition [7] [%] | inhibition [8] [%] | inhibition [9] [%] | inhibition [10] [%] | inhibition [11] [%] | inhibition [12] [%] | inhibition [13] [%] | inhibition [14] [%] | inhibition [15] [%] | inhibition [16] [%] | inhibition [17] [%] | inhibition [18] [%] | inhibition [19] [%] | inhibition [20] [%] |
| --- | --- | --- | --- | --- | --- | --- | --- | --- | --- | --- | --- | --- | --- | --- | --- | --- | --- | --- | --- | --- |
| CCn1c(-c2nonc2N)nc2c(C#CC(C)(C)O)nc(OC[C@H](N)c3ccccc3)cc21 | 0.94 | 81.3 | 82.5 | 3.82 | 32.3 | 32.7 | 67.3 | 97.9 | 97.1 | 8.83 | 45.5 | 0.16 | 3.1 | 55.1 | 82.7 | 16.3 | 59.4 | 5.85 | 29.9 | 5.65 |
| Cc1cccc(Nc2ncc(-c3ccccc3)o2)c1 | 1.5 | 12.6 | 13.8 | 0.24 | 3.41 | 3.52 | 5.79 | 2.87 | 0.87 | 3.99 | 7.25 | 1.43 | 2.2 | 4.9 | 6.83 | 2.39 | 7.38 | 3.07 | 5.44 | 3.21 |
| Fc1cccc(COc2ccc(Nc3ncnc4sc(-c5ccco5)cc34)cc2Cl)c1 | -0.87 | 0.8 | 1.84 | 1.33 | 1.21 | 0.29 | -3.68 | 5.34 | 4.83 | 1.52 | 1.6 | 2.45 | 2.35 | 2 | 2.39 | 1 | 1.15 | 5.24 | 6.44 | 4.13 |
| N#Cc1c(NC(=O)CN2CCOCC2)sc2c1CCCC2 | 2.07 | 2.3 | 1.82 | 2.23 | 5.72 | 0.89 | 2.05 | 5.18 | 3.17 | 3.77 | 4.29 | 1.29 | 0.6 | 3.07 | 3.7 | 1.49 | 2.84 | 3.69 | 6.16 | 3.86 |
| CC(C)(CO)CNC(=O)c1ccc2c(c1)/C(=N/Nc1ccc(S(N)(=O)=O)cc1)C(=O)N2 | 13.1 | 0.87 | 1.58 | -0.39 | 0.27 | -0.69 | 0.02 | 2.86 | -0.08 | 1.72 | 3.43 | -0.53 | -0.82 | 0.56 | 0.9 | 0.36 | 1.12 | 0.49 | 13.9 | 0.9 |
| COc1ccc2[nH]c3c4[nH]c5ccc(OC)cc5c4c4c(c3c2c1)C(=O)NC4=O | 29.8 | 4.03 | 17.2 | 4.27 | 28.7 | 1.55 | 8.91 | 3.82 | 19.5 | 4.07 | 11.7 | 0.72 | 0.15 | 4.69 | 20.9 | 3.68 | 12.9 | 5.02 | 27 | 8.15 |
| CN1CCC(n2cnc(-c3ccc(F)cc3)c2-c2ccnc(N)n2)CC1 | 3.73 | 3.06 | 7.95 | 1.23 | 10.6 | 0.83 | 7.02 | 3.71 | 4.79 | 0.37 | 8.99 | 0.59 | 0.68 | 1.72 | 3.61 | 2.83 | 12.3 | 4.67 | 26.3 | 3.25 |
| COc1ccc(-c2nn3ncccc3c2-c2ccnc(Nc3ccc4c(c3)OCCO4)n2)cc1 | -0.83 | 0.73 | 2.32 | -1.17 | 0.51 | -1.85 | 3.69 | 1.65 | 2.32 | 0.61 | 3.96 | -0.29 | 0.67 | 0.69 | 2.58 | 1.22 | 7.32 | 3.21 | 6.6 | 2.69 |
| Nc1nc(-c2cccc(Cl)c2)c(-c2ccc3ncccc3n2)s1 | 0.49 | 2.34 | 4.12 | 1.05 | 1.4 | 2.33 | 4.87 | 5.47 | 7.42 | 1.18 | 6.65 | 2.71 | 1.25 | 4.95 | 5.67 | 2.82 | 2.11 | 5.85 | 35 | 7.33 |
| c1ccc(COc2ccc(Nc3ncnc4ccc(-c5ccco5)cc34)cc2)cc1 | 0.07 | 1.25 | 1.55 | -0.04 | 0.05 | -0.86 | -0.3 | 0.37 | 0.45 | 0.73 | 0.84 | -1.29 | -0.86 | -2.6 | -0.62 | 0.49 | 0.58 | 1.25 | 0.71 | 3.12 |
| CNC(=O)c1cc(-c2ccc(F)cc2)cc(-c2ccc(S(=O)(=O)N3CCCC3)cc2)c1N | 1.46 | 0.9 | 0.32 | 0.46 | 1.02 | -0.39 | 0.24 | 3.68 | 1.41 | 2.34 | 2.53 | 1.11 | 1.04 | 0.84 | 1.4 | -0.56 | 1.04 | 3.87 | 4.98 | 2.4 |
| CCNC(=O)O[C@H]1CN[C@H](C#Cc2cc3ncnc(Nc4ccc(OCc5cccc(F)c5)c(Cl)c4)c3s2)C1 | 4.86 | 1.62 | 1.22 | 0.4 | 1.1 | 0.61 | -2.05 | 3.54 | -2.11 | -1.05 | 3.31 | 1.37 | 3.17 | 1.01 | 0.75 | -0.74 | 0.7 | 2.66 | 4.66 | 2.15 |
| CCCN1CCC(c2ccc(Nc3nc(Nc4cc(F)ccc4C(N)=O)c4cc[nH]c4n3)c(OC)c2)CC1 | 0.96 | 2.33 | 3.51 | 0.66 | 16.6 | 0.19 | 4.9 | 2.99 | 9.93 | 3.12 | 29.8 | 0.78 | 1.12 | 2.2 | 8.87 | 1.54 | 6.05 | 21.5 | 73.8 | 18 |
